SNCA expr inh: reduces expression of the alpha-synuclein gene | HEK-293 SNCA-luciferase knock-in, luminescence, 24 h | Potency, µM (series often up to 57.2 µM), without a hit: at the top dose activity change, negative = inhibition, usual class: inhibitors | actives 0.17% (n = 140,000);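 further: potency means the concentration at half of the fitted maximal effect; plate controls were DMSO cells for no effect and cell-free wells for full effect; nearly all actives have a fitted effect of over 45% in size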
IP6K1 inh: inhibitors of human IP6K1. Q92551. activity change, % (series mostly up to about 58 µM). IP6K1 kinase, ADP-Glo luminescence, 2 h; stronger effect = lower value. AID 1645851. actives 0.81% (n = 140,000); in the data active means activity change below about -25%; further: on the % scale 0 is the no-effect control and ±100 the full control effect
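ADP-Glo luminescence measures ADP made by human IP6K1 during a 2 h RT reaction with ATP/IP6 (mix at 1.3 mM/130 uM); top library doses 57.5 and 19.1 uM final.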
KDM5B inh: blocks human KDM5B histone demethylase activity; Q9UGL1; KDM5B demethylase, FDH-coupled NADH fluorescence (FDH is formaldehyde dehydrogenase); Potency, µM (series often up to 57.7 µM), usual class: inhibitors; actives 2.6% (n = 220,000); further: potency means the concentration at half of the fitted maximal effect; 0% is about no effect; nearly all actives have a fitted effect of over 70% in size
Target sequence (Q9UGL1 whole entry, looked up): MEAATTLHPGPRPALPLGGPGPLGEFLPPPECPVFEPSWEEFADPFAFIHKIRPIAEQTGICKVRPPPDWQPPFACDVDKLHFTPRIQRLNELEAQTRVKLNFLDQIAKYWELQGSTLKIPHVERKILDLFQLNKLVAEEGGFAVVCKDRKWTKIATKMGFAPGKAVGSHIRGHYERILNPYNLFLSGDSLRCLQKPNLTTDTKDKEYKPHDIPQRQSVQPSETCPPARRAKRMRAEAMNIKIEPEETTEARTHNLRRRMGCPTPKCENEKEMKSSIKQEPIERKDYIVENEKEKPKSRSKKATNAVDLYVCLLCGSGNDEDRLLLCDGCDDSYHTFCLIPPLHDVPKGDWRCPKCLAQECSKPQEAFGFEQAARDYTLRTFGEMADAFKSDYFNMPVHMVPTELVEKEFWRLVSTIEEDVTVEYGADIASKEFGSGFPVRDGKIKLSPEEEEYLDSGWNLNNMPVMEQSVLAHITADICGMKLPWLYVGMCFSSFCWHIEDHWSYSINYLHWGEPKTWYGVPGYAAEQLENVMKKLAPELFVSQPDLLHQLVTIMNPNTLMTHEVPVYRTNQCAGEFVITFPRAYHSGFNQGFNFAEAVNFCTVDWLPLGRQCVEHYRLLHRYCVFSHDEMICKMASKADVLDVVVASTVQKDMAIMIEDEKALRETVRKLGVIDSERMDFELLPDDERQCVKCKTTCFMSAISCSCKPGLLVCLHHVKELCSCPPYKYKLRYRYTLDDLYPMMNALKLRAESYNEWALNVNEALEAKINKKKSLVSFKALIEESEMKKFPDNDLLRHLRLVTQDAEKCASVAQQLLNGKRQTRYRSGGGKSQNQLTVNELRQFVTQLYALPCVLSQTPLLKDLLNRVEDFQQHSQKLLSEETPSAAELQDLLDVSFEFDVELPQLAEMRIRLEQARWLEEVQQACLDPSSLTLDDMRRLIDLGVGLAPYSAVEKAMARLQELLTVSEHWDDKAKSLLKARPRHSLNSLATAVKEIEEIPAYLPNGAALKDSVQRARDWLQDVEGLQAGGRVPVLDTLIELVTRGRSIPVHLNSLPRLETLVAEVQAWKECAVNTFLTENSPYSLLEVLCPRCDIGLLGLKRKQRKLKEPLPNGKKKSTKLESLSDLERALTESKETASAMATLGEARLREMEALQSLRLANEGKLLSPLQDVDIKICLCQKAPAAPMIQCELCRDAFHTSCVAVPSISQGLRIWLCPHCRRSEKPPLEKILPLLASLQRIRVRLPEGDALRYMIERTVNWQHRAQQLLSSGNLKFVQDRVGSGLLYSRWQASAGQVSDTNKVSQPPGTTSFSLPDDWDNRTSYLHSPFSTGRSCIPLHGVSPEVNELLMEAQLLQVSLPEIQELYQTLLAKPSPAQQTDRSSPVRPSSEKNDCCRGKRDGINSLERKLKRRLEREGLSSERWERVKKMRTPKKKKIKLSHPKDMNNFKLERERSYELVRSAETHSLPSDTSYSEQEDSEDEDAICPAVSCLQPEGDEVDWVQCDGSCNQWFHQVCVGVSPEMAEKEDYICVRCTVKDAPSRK
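Coupled FDH/NAD⁺ fluorescence readout. KDM5BΔAP 200 nM final; compound titration, 10 min RT preincubation; substrate mix 12.5 µM H3K4me3, 25 µM 2-OG, 50 µM Fe(II), 100 µM ascorbate, 0.25 mM NAD⁺, 0.25 U/mL FDH; ΔRFU over 30 min.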
HEK293 viab: reduces viability of HEK-293 SNCA reporter cells; AID 1671193; actives 0.12% (n = 150,000); Potency, µM (highest dose often 57.1 µM), without a hit: top-dose activity change, negative = cytotoxicity, usual class: cytotoxic; HEK-293-SNCA-luc viability, GF-AFC fluorescence, 24 h;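 further: potency means the concentration at half of the fitted maximal effect; 0% = DMSO-treated cells and -100% = medium-only wells without cells; nearly all actives have a fitted effect of over 30% in size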
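Cytotoxicity counterscreen: after 24 h compound treatment of genome-edited SNCA-luciferase HEK-293 cells, live-cell protease substrate GF-AFC read by fluorescence after 30 min; activity scaled between DMSO (0%) and medium-only (-100%), curves Hill-fitted.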
The depositor's hits bear a star; ! = not confirmed by another sample; [ ] = remark or other dose. Compounds with a hit are over-represented: about 2.8% of the library has one in this group of screens. Unless noted, the call rests on the fitted dose curve; in most records, active means well fitted curve in the direction sought with a large enough effect; inconclusive means small, poorly fitted or top-dose-only effect, or another doubt; inactive means no such curve, though single readings can be large; an effect the other way counts as inactive or inconclusive.

For COc1ccc(Cl)cc1-c1ccc2c(c1)C(=O)N1CCN(C(=O)C3CC3)C[C@@H]1C(=O)N2 the results were SNCA expr inh 10%[87.6 µM], IP6K1 inh -11, KDM5B inh inconclusive and HEK293 viab -5%[87.6 µM].
For CN1CCCC(CN(C)C(=O)c2cc(-c3cnn(CCO)c3)nc3ccccc23)C1 (stereo unspecified) the results were SNCA expr inh -12%, IP6K1 inh 8, KDM5B inh 32µM* and HEK293 viab 12%.
For COc1ccc2[nH]c3c(c2c1)CCNC31CCN(C(C)C)CC1 the results were SNCA expr inh 2%, IP6K1 inh 9, KDM5B inh 22µM* and HEK293 viab 7%[12.5 µM].
`COCC(=O)N(C)Cc1ccccc1C(F)(F)F` gave SNCA expr inh 8%[87.6 µM], IP6K1 inh -9, KDM5B inh inactive and HEK293 viab 3%[87.6 µM].
`COc1ccc(CC(=O)N[C@@H]2CN(c3ccccn3)C[C@H]2CN(C)C)cc1` gave SNCA expr inh 0%, IP6K1 inh 0, KDM5B inh 28µM* and HEK293 viab 3%.
`Cc1ccc([S+](=O)([O-])c2nnn3c2nc(NCc2ccncc2)c2ccccc23)cc1C` gave SNCA expr inh 46%, IP6K1 inh 29, KDM5B inh 89µM* and HEK293 viab 12%.
O=C(Cc1cccc(Cl)c1)N1CCNc2cnc(Nc3cccc(C(F)(F)F)c3)nc2C1 was read as SNCA expr inh inconclusive, IP6K1 inh -14, KDM5B inh inconclusive and HEK293 viab -20%.
Screening CS(=O)(=O)CC(O)c1cc2n(n1)CCN(c1cncc(C(N)=O)n1)C2 (stereo unspecified) returned SNCA expr inh -9%, IP6K1 inh 11, KDM5B inh 25µM* and HEK293 viab 2%.
`CN(C)C(=O)c1cnn2ncccc12` gave SNCA expr inh 37%[87.6 µM], IP6K1 inh 11, KDM5B inh 32µM* and HEK293 viab 0%[87.6 µM].
`Cc1ccc(N2CC(c3noc(-c4ccc5c(c4)OCO5)n3)CC2=O)cc1` (stereo unspecified) gave SNCA expr inh 18%, IP6K1 inh 13, KDM5B inh 32µM* and HEK293 viab 8%.
COc1ccc(C(=O)NC2CCN(c3cc(-c4cccs4)[nH]n3)CC2)c(C)c1 was read as SNCA expr inh 10%, IP6K1 inh 11, KDM5B inh inconclusive and HEK293 viab -2%.
CCc1cccc(NC(=O)Cn2c(=O)n(Cc3ccccc3)c(=O)c3c(C)c(C(=O)N(C)C)sc32)c1 was read as SNCA expr inh 13µM*, IP6K1 inh -13, KDM5B inh inactive and HEK293 viab -13%.
Cc1ccc(CNC2(Cc3cc(CO)on3)COC2)o1 was read as SNCA expr inh 8%[87.6 µM], IP6K1 inh 19, KDM5B inh inactive and HEK293 viab 1%[87.6 µM].
Screening CC1=C[C@@H](CN2CCN(c3cnccn3)CC2)[C@H](C(C)C)C[C@H]1Cc1nnc(-c2cccnc2)o1 returned SNCA expr inh inconclusive, IP6K1 inh 13, KDM5B inh 32µM* and HEK293 viab -27%.
For CC(C)CN1C[C@@H](C(=O)O)C[C@@H](C(=O)NCc2ccccn2)C1 the results were SNCA expr inh 1%, IP6K1 inh -5, KDM5B inh inactive and HEK293 viab 3%.
Cc1cccc2sc(N3CCN(C(=O)c4ccco4)CC3)nc12 was read as SNCA expr inh 125%, IP6K1 inh 19, KDM5B inh inactive and HEK293 viab 9%.
Screening Cc1cc(C)c([S+](=O)([O-])c2nnn3c2nc(NCc2ccncc2)c2ccccc23)c(C)c1 returned SNCA expr inh -21%, IP6K1 inh 7, KDM5B inh inconclusive and HEK293 viab -4%.
For Cn1nc(C(=O)Nc2nc3c(s2)CN(C(=O)OC(C)(C)C)CC3)c2ccccc2c1=O the results were KDM5B inh inactive.
Screening Cn1c2c(c3ccccc31)CN(C(=O)Nc1ccccc1F)CC2 returned SNCA expr inh 48%, IP6K1 inh -10, KDM5B inh 22µM* and HEK293 viab -2%.
`CN(C)Cc1nnc(C2CC(NC(=O)c3ccc4c(c3)CCC4)C2)n1C` (stereo unspecified) gave SNCA expr inh 0%, IP6K1 inh 18, KDM5B inh inactive and HEK293 viab -11%.
Cc1noc(-c2ccn3c(CNC(=O)c4cccnc4)nnc3c2)n1 was read as SNCA expr inh inconclusive, IP6K1 inh -2, KDM5B inh inactive and HEK293 viab -2%.
N#Cc1cccc(-c2cn3c(n2)N(C(=O)c2ccccc2)CCC3)c1 was read as SNCA expr inh 83%, IP6K1 inh -6, KDM5B inh 20µM* and HEK293 viab 1%.
For O=C(Nc1ccccc1)N[C@H]1CO[C@H]2[C@@H]1OC[C@@H]2Nc1nccc(-c2cccs2)n1 the results were SNCA expr inh 34%[87.6 µM], IP6K1 inh -10, KDM5B inh inconclusive and HEK293 viab -16%[87.6 µM].
`O=C(c1cccnc1)N1CCN(c2nnc3ccc(Cl)cn23)CC1` gave SNCA expr inh -3%, IP6K1 inh 7, KDM5B inh 16µM* and HEK293 viab 4%.
For Cc1cn2cc(CNC(=O)c3ccc(CN4CCCN(C)CC4)[nH]c3=O)nc2s1 the results were SNCA expr inh inconclusive, IP6K1 inh 14, KDM5B inh 28µM* and HEK293 viab -4%.
`COc1ccc(C(=O)N2CCCN(c3nnc4ccccn34)CC2)cc1F` gave SNCA expr inh -19%, IP6K1 inh 6, KDM5B inh 25µM* and HEK293 viab inconclusive.
Screening Cc1cccc(NC(=O)Cc2csc(COc3cccc(C)c3)n2)c1 returned SNCA expr inh 16%, IP6K1 inh -22, KDM5B inh inactive and HEK293 viab 4%.
Screening Cc1nc2ncccn2c1C(=O)N1CCC2(CCCN(C)C2=O)C1 (stereo unspecified) returned SNCA expr inh -10%, IP6K1 inh -10, KDM5B inh 28µM* and HEK293 viab -7%.
`OCCC1CN(c2ccc(-c3nc(CCCc4ccccc4)no3)cn2)CCO1` (stereo unspecified) gave SNCA expr inh 26%, IP6K1 inh 24, KDM5B inh 20µM* and HEK293 viab -15%.
For COc1cccc(-c2c(C(=O)Nc3cccc(Cl)c3)nc3sccn23)c1 the results were SNCA expr inh -30%, IP6K1 inh -10 and HEK293 viab inconclusive.
`O=C1N(Cc2ccccc2F)CCOC12CCN(Cc1ccccc1)CC2` gave SNCA expr inh 9%[87.6 µM], IP6K1 inh 8, KDM5B inh inconclusive and HEK293 viab 8%[87.6 µM].
C=CC[C@H]1CC(C)=C[C@H](CC=C)N1Cc1ccc(CN(C)S(C)(=O)=O)o1 was read as SNCA expr inh 2%, IP6K1 inh 3, KDM5B inh 14µM* and HEK293 viab 6%.
`Cc1cc(C)c(NC(=O)CSc2nc(CN(C)C)nc3ccccc23)c(C)c1` gave KDM5B inh inactive.
COCc1nc2nccc(-c3ccc(OC)cc3)n2n1 was read as SNCA expr inh -7%, IP6K1 inh -12, KDM5B inh inactive and HEK293 viab 3%.

Screens: PubChem, National Center for Advancing Translational Sciences (NCATS)
